{"source": "PubChem BioAssay (NCATS)", "note": "Inconclusive results are not listed. Active and inactive are the calls of the source. The call rests on the fitted dose curve; in most records, active means well fitted inhibition curve with a large enough effect; inconclusive means small, poorly fitted or top-dose-only effect; inactive means flat fitted curve, though single readings scatter. On the % scale 0 is the no-effect control and ±100 the full control effect.", "data": [{"molecular_target": "Calcium and integrin-binding protein 1 (Homo sapiens) (UniProt Q99828)", "sequence (Q99828 whole entry, looked up)": "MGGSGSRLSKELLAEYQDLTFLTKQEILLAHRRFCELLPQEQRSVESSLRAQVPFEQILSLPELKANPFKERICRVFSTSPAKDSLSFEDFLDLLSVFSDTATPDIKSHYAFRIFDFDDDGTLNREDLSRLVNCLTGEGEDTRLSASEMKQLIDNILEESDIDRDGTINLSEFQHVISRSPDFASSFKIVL", "assay": "Primary qHTS for Identification of Calcium Integrin Binding Protein 1 (CIB1) Competitor (AID 1508620);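 further: GST tagged CIB1 binding a fluorescein labelled alphaIIb integrin peptide tracer; top concentration of the series differs between compounds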", "details": "CIB1-GST / FITC-alphaIIb peptide fluorescence polarization; series mostly up to 114 µM; activity change, negative = inhibition: at the top concentration", "procedure,_shortened": "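Fluorescence polarization competition: CIB1-GST (1 uM final) preincubated with compound 15 min at room temperature, then FITC-labeled alphaIIb peptide (100 nM final) added for another 15 min. Polarization read at Ex 480/Em 540.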", "values": [{"smiles": "CN(C)CCOC(C)(c1ccccc1)c1ccc(Cl)cc1", "note": "(centres undefined)", "activity change, negative = inhibition": "1.93% (inactive)"}, {"smiles": "COc1cc([C@H]2O[C@H](c3cc(OC)c4c(c3)OCO4)[C@H](C)[C@H]2C)cc(OC)c1OC", "activity change, negative = inhibition": "4.26% [at 57.7 µM] (inactive)"}, {"smiles": "CC(C)/C=C1\\NC(=O)C(C(C)C)n2c1nc1ccccc1c2=O", "note": "(centres undefined)", "activity change, negative = inhibition": "0.823% [at 57.7 µM] (inactive)"}, {"smiles": "CCN1CCN(Cc2ccc(NC(=O)c3ccc(C)c(Oc4ccnc5[nH]ccc45)c3)cc2C(F)(F)F)CC1", "activity change, negative = inhibition": "-8.4% [at 57.7 µM] (inactive)"}, {"smiles": "COc1ccc(CCO[C@@H]2O[C@H](CO[C@H]3OC[C@](O)(CO)[C@H]3O)[C@@H](OC(=O)/C=C/c3ccc(O)c(O)c3)[C@H](O[C@@H]3O[C@@H](C)[C@H](O)[C@@H](O)[C@H]3O)[C@H]2O)cc1OC", "activity change, negative = inhibition": "1.27% [at 30.2 µM] (inactive)"}, {"smiles": "FC(F)(F)c1ccccc1-c1cc(C(F)(F)F)c2nc(C3=NOC4(CCCCC4)C3)[nH]c2c1", "activity change, negative = inhibition": "-2.42% (inactive)"}, {"smiles": "Clc1ccc(Cn2c(Cc3ccccc3)nc3ccccc32)cc1", "activity change, negative = inhibition": "-0.212% (inactive)"}, {"smiles": "COc1cc2c(cc1NS(=O)(=O)c1ccc(Br)cc1C)n(C)c(=O)n2C", "activity change, negative = inhibition": "5.05% (inactive)"}, {"smiles": "CCOC(=O)C1=Cc2ccc(C(F)(F)C(F)(F)F)cc2N=C(N)C1", "activity change, negative = inhibition": "-3.16% (inactive)"}, {"smiles": "COc1c2c(c(C)c3c1C(=O)OC3)O[C@@]1(C)C[C@@H](OC(C)=O)[C@]34O[C@](OC)(CC[C@]3(C)[C@H]1C2)OC4(C)C", "activity change, negative = inhibition": "4.59% [at 57.7 µM] (inactive)"}, {"smiles": "C[C@H]1[C@H](/C=C/c2ccc(-c3ccccc3C#N)cn2)[C@@H]2[C@@H](C)OC(=O)[C@@H]2C[C@@H]1C", "activity change, negative = inhibition": "0.161% (inactive)"}, {"smiles": "CCCSc1nc(N[C@@H]2C[C@H]2c2ccc(F)c(F)c2)c2nnn([C@@H]3C[C@H](OCCO)[C@@H](O)[C@H]3O)c2n1", "activity change, negative = inhibition": "-25.3% (inactive)"}, {"smiles": "OC1C=C2C3CN(Cc4cc5c(cc43)OCO5)C2CC1O", "note": "(centres undefined)", "activity change, negative = inhibition": "-4.33% (inactive)"}, {"smiles": "CC[C@H](C)/C=C(C)/C=C/C1=CC2=CC(=O)[C@]3(C)OC(=O)[C@@H](C(C)=O)[C@@H]3C2=CO1", "activity change, negative = inhibition": "2.53% [at 57.7 µM] (inactive)"}, {"smiles": "COc1ccc2cc(-c3cc(-c4cc(Cl)cc(Cl)c4)nn3C(C)c3ccc(C(=O)NCCC(=O)O)cc3)ccc2c1", "note": "(centres undefined)", "activity change, negative = inhibition": "4.36% (inactive)"}, {"smiles": "CC(C)c1ccc(NC(=O)Cn2cnc3c2c(=O)n(C)c(=O)n3C)cc1", "activity change, negative = inhibition": "3.06% (inactive)"}, {"smiles": "C=C[C@]1(C)C[C@H](O)[C@H]2C(=C)C(=O)O[C@@H]2[C@H]1C(=C)CO", "activity change, negative = inhibition": "-7.99% (inactive)"}, {"smiles": "CCC(C)C(=O)Oc1cc(C)ccc1C1(COC(=O)C(C)C)CO1", "note": "(centres undefined)", "activity change, negative = inhibition": "1.16% [at 57.7 µM] (inactive)"}, {"smiles": "Cc1cc(OCCCS(C)(=O)=O)cc(C)c1-c1cccc(COc2ccc3c(c2)OCC3CC(=O)O)c1", "note": "(centres undefined)", "activity change, negative = inhibition": "-7.14% (inactive)"}, {"smiles": "CC(C)Oc1ccc(-c2cnc3c(-c4ccnc5ccccc45)cnn3c2)cc1", "activity change, negative = inhibition": "4.35% (inactive)"}, {"smiles": "COc1cc2nc(C3CC3)nc(N3CCN(c4ccccc4OC)CC3)c2cc1OC", "activity change, negative = inhibition": "-5.8% (inactive)"}, {"smiles": "COc1cc2c(cc1OC)CN(C(=O)/C=C/c1c(-c3ccccc3)n(C)c3ncccc13)CC2", "activity change, negative = inhibition": "-6.39% (inactive)"}, {"smiles": "CCn1c2ccccc2c2cc(Nc3ccnc(NCCCN4CCOCC4)n3)ccc21", "activity change, negative = inhibition": "-15.7% (inactive)"}, {"smiles": "CCC(C)C(=O)OC12C(OC(C)=O)C(C)C3(O)C(C=C(CO)CC4(O)C(=O)C(C)=CC43)C1C2(C)C", "note": "(centres undefined)", "activity change, negative = inhibition": "0.799% [at 57.7 µM] (inactive)"}]}]}
